High-throughput results deposited in PubChem by National Center for Advancing Translational Sciences (NCATS).
The entries come from a sample that favours hits as a whole.
Pf Dd2 inh: blocks in vitro growth of P. falciparum Dd2; P. falciparum Dd2 growth, SYBR Green, 72 h; Potency, µM (doses to about 28.9 µM), for the others: at the highest dose activity, negative = inhibition, actives largely listed as inhibitors; 120,000 compounds, 4.3% hits; AID 1347417; active = well fitted inhibition curve with a large enough effect;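 also: plate controls were DMSO vehicle for no effect and reference drug for full effect; nearly all actives have a fitted effect of over 65% in size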
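Infected erythrocytes (Dd2, 0.3% parasitemia, 2.5% hematocrit final) are added to compound in RPMI-1640/Albumax II medium, grown 72 h at 37C in low oxygen, then lysed with saponin/Triton-X containing SYBR Green and read by fluorescence.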
* marks the source's active call; other numbers are inactive results; ! = not confirmed by another sample; [ ] = remark or other dose. Potency is read from the fitted curve at half-maximal effect.

`CC(C)NC(=O)C1CCc2nnc(C3CCN(C(=O)c4ccccc4)CC3)n21` (configuration not stated) gave Pf Dd2 inh 19%.
Oc1ccccc1CN1CCOC[C@H]1c1ncc(-c2cccc(Cl)c2)[nH]1 was read as Pf Dd2 inh 3.2µM*.
`CCOc1ccc(CNC(=O)Cn2nc(N3CCN(c4ccccc4)CC3)ccc2=O)cc1` gave Pf Dd2 inh -2%.
CCN1CCC2(Cc3ccccc3CN(C(=O)Cc3ccccc3)C2)C1 (configuration not stated) was read as Pf Dd2 inh 11µM*.
`O=C(CCCc1cn[nH]c1)N1CCCC(CCc2c(F)cccc2F)C1` (configuration not stated) gave Pf Dd2 inh -19%.
`CCCNC(=O)N1CCC2(CCCCO2)CC1` gave Pf Dd2 inh 13%.
For CC(C)(C)C1CCc2nc(NC(=O)Cc3ccc(Cl)cc3)sc2C1 (configuration not stated) the results were Pf Dd2 inh 10µM*.
CC(CCc1ccccc1)NC(=O)c1ccc(Cn2ccn3nc4c(c3c2=O)CCCC4)cc1 (configuration not stated) was read as Pf Dd2 inh 8.9µM*.
For COc1ccc2c(ccn2CCNC(=O)C2CC(=O)N(c3n[nH]c4ccccc34)C2)c1 (configuration not stated) the results were Pf Dd2 inh inactive.
For COc1cccc(C2C(C(=O)Nc3ccccc3)=C(C)Nc3nc(-c4ccccc4)nn32)c1OC (configuration not stated) the results were Pf Dd2 inh inactive.
O=C(NCCc1ccccc1)N1CCCC(c2nc(CCOCC3CC3)no2)C1 (configuration not stated) was read as Pf Dd2 inh inactive.
Screening c1cn(CCCN2CCCC2)c(-c2cc3n(n2)CCCNC3)n1 returned Pf Dd2 inh 0%.
Screening O=C1N(c2ccccc2)C[C@H]2CN(Cc3ccnc4ccccc34)CCN12 returned Pf Dd2 inh inactive.
COc1cc2c(cc1OC)C(CNC(=O)C1CCCC1)N(C(=O)NC(C)C)CC2 (configuration not stated) was read as Pf Dd2 inh inactive.
O=C(Cc1ccccc1)NCC1CCCCC(=O)N1 (configuration not stated) was read as Pf Dd2 inh -7%.
Screening COCC1CN(C(C)=O)CC12CCN(S(=O)(=O)c1c(C)noc1C)CC2 (configuration not stated) returned Pf Dd2 inh 17%.
Screening COc1ccc(-c2noc(-c3ccc(N4CCN(c5ccccc5)CC4)c([N+](=O)[O-])c3)n2)cc1 returned Pf Dd2 inh 30%.
CN1c2cc(C(=O)NC3CCCC3)ccc2C(=O)N2CCCCC21 (configuration not stated) was read as Pf Dd2 inh inactive.
Cn1cnc(C(=O)N2CC3CC(C2)[C@H]2CCCC(=O)N2C3)c1 (some centres not stated) was read as Pf Dd2 inh 2%.
Screening CCCC1=Nc2cc(C(=O)NCCc3ccccc3)ccc2Sc2ccc(C)cc21 returned Pf Dd2 inh 6.3µM*!.
Screening CCCS(=O)(=O)c1c(S(=O)(=O)CCC)c2cc(C(C)(C)C)ccn2c1C(=O)c1ccc(OC)c(OC)c1 returned Pf Dd2 inh 2.8µM*.
`C[S+](=O)([O-])N1CCN(c2cccc(C=O)c2)C(=O)C1` gave Pf Dd2 inh 3%[44.1 µM].
`CC(C)CN1C(=O)c2cccn2CC1C(=O)NCc1cccs1` (configuration not stated) gave Pf Dd2 inh inactive.
`Cc1ccc(CN2CCCC3(CN[S+](=O)([O-])c4ccccc4N3)C2)cc1` (configuration not stated) gave Pf Dd2 inh -27%.
`Cc1nc(N2CCC(NC(=O)Cc3cccs3)CC2)cc(C(F)(F)F)n1` gave Pf Dd2 inh inactive.
Screening O=C(c1ccc(F)cc1)N1CCCC(c2noc(COc3ccccc3)n2)C1 (configuration not stated) returned Pf Dd2 inh -3%.
For O=C1Nc2ccc(-c3ccccc3F)cc2C(=O)N2CCN(C(=O)COc3ccccc3)C[C@H]12 the results were Pf Dd2 inh -14%.
For COCC1CN(C(C)=O)CC12CCN(Cc1ccc(Cl)cc1)CC2 (configuration not stated) the results were Pf Dd2 inh 10%.
CCCOC(=O)N1CCCC(C(=O)Nc2ccccc2-c2ccc(OC)cc2)C1 (configuration not stated) was read as Pf Dd2 inh -21%.
For Cn1c(CN2CCC3(CCNCC3)C2)nc2ccccc21 the results were Pf Dd2 inh -5%.
For CN(C)Cc1cc(C[C@@H]2C[C@H](N(C)C)C2(C)C)no1 the results were Pf Dd2 inh inactive.
For CN1CCN(c2ccc3ncc(Nc4ccc(OC(F)(F)F)cc4)n3n2)CC1 the results were Pf Dd2 inh 3.5µM*.
`Cc1noc([C@@H](C)NC(=O)C2CCCCC2)c1C(=O)O` gave Pf Dd2 inh 6%[44.1 µM].
`O=C(NCc1ccccc1)c1cnc2n1CCN(CC1CCCC1)CC2` gave Pf Dd2 inh -1%[44.1 µM].
For CCOc1ccccc1NC(=O)N1C[C@H](Oc2cccnc2)C[C@@H]1C(=O)N1CCOCC1 the results were Pf Dd2 inh 4%.
Screening COc1ccc(C2(C(=O)NCCc3ccc(F)cc3)CCOCC2)cc1 returned Pf Dd2 inh 7%.
`O=C(C1COc2ccccc2O1)N(Cc1cccnc1)c1nc2ccc(F)cc2s1` (configuration not stated) gave Pf Dd2 inh inactive.
`COc1cc(CN2CCC([C@@H]3CNC[C@H]3CO)CC2)cc(OC)c1` gave Pf Dd2 inh 19%.
Screening COc1ccccc1OCCNC(=O)C1Cn2cccc2C(=O)N1Cc1cccnc1 (configuration not stated) returned Pf Dd2 inh 5.6µM*.
For Cc1ccc(C(=O)Nc2ccc3c(N4CCOCC4)ncnc3c2)cc1 the results were Pf Dd2 inh -11%.
`CN1CCCCCC(O)c2cc(C(=O)N3CCN(C4CCCCC4)CC3)ccc21` (configuration not stated) gave Pf Dd2 inh inactive.
For CN(C(=O)c1ccccc1)C1CCCc2ccccc21 (configuration not stated) the results were Pf Dd2 inh inactive.
For CCCCn1cc(S(=O)(=O)c2cc(C)ccc2C)c(=O)c2cc(F)c(F)cc21 the results were Pf Dd2 inh -11%.
Cn1c([C@H]2CCN(Cc3ccc(Cl)cc3)C2)nc2ccccc21 was read as Pf Dd2 inh inactive.
`CC(C)N1CCC(N2CCN(Cc3cn[nH]c3-c3cccc(F)c3)CC2CCO)CC1` (configuration not stated) gave Pf Dd2 inh 4%.
COC[C@@H]1CN(C(=O)COc2ccc(F)cc2)C[C@H]1c1ccccn1 was read as Pf Dd2 inh -17%.
COc1ccc(-n2ncc(C(=O)N3CCN(c4cc(C)ccc4C)CC3)c2C2CCN(C(=O)OC(C)(C)C)CC2)cc1 was read as Pf Dd2 inh 25%.
`COc1cccc(NC(=O)c2sc3nc(C)c(C(=O)Nc4ccc(C)cc4C)c(-c4cccs4)c3c2N)c1` gave Pf Dd2 inh 1.3µM*.
O=C(Cc1cccc(F)c1)N1CCC(N2CC3CC(C2)[C@H]2CCCC(=O)N2C3)CC1 (some centres not stated) was read as Pf Dd2 inh -3%.
Screening Cc1ccc(C2(c3noc(CN(C)Cc4ccc(C)o4)n3)CCCC2)cc1 returned Pf Dd2 inh -28%.
